Data taken from ChEMBL document CHEMBL3433997, “St. Jude Leishmania screening dataset” (2016).

Legend:
Type in all cases: functional
[1] = target: Solute carrier family 2, facilitated glucose transporter member 1 (Homo sapiens) (UniProt P11166); assay: ST_JUDE_LEISH: Cytotoxicity at 2uM final concentration against transgenic Leishmania Mexicana promastigotes LmGLUT1 that are glucose transport deficient and complemented with the human glucose transporter GLUT1. Activity is measured by DNA content using SYBR green in vitro
[2] = target: Hexose transporter 1 (Plasmodium falciparum) (UniProt O97467); assay: ST_JUDE_LEISH: Cytotoxicity at 2uM final concentration against transgenic Leishmania Mexicana promastigotes LmPfHT that are glucose transport deficient and complemented with the Plasmodium falciparum hexose transporter. Activity is measured by DNA content using SYBR green in vitro
[3] = target: Glucose transporter (Leishmania mexicana) (UniProt O61059); assay: ST_JUDE_LEISH: Cytotoxicity at 2uM final concentration against transgenic Leishmania Mexicana promastigotes LmGT2 that are glucose transport deficient and complemented with the L. Mexicana glucose transporter 2. Activity is measured by DNA content using SYBR green in vitro

Solute carrier family 2, facilitated glucose transporter member 1 (Homo sapiens), sequence (P11166 whole entry): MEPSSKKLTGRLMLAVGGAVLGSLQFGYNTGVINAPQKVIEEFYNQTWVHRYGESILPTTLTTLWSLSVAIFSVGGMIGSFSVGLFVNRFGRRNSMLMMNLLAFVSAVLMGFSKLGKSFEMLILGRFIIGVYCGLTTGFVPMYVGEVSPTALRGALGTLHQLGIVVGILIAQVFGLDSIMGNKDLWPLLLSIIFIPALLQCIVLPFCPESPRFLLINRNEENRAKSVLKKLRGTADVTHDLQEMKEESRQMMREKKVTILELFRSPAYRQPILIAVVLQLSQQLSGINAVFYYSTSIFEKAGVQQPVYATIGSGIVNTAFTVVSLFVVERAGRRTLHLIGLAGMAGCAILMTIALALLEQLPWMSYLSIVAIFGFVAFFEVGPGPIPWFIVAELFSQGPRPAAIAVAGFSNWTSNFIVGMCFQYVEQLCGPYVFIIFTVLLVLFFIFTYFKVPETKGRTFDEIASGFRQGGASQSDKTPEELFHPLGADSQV

| Compound | inhibition [1] [%] | inhibition [2] [%] | inhibition [3] [%] |
| --- | --- | --- | --- |
| O=C(/C=C/c1ccc(Cl)c(Cl)c1)N1CCC(CN2CCC(Cc3nc4ccccc4[nH]3)CC2)CC1 | 1.43 | 1.29 | 3.16 |
| CCN(CCCN1CCCCC1)c1cc(C)nc(Nc2ccc3c(c2)CCC3)n1 | -1.26 | 1.07 | 0.58 |
| CCOC(=O)c1ccc(NC(=O)Nc2cccc(-c3ccc(-c4nc5cc(F)ccc5[nH]4)cc3)c2)cc1 | 2.21 | 2.88 | 0.33 |
| COc1cc2nc(Nc3ccc4c(c3)OCCO4)nc(N)c2cc1OC | -0.32 | -0.78 | 1.75 |
| CC(C)CC(C)NC(=O)C1Cc2c([nH]c3cc(Cl)ccc23)C2(CCN(CCc3ccccc3)CC2)N1 (centres undefined) | 6.97 | 7.27 | 4.34 |
| O=C(Nc1ccc(Cn2ncc(N3CCCNCC3)c(Cl)c2=O)cc1)Nc1cc(C(F)(F)F)cc(C(F)(F)F)c1 | 2.99 | 1 | 1.99 |
| COc1ccccc1NC(=O)Nc1cccc(-c2cccc(-c3nc4cccc(C)c4[nH]3)c2)c1 | -1.43 | 0.52 | -1.31 |
| N#Cc1cccc(C(=O)Nc2cccc(-c3ccc(CN4CCC(O)CC4)cc3)c2)c1 | 3.3 | -0.89 | 0.83 |
| O=C(Nc1ccc(CN2CCOCC2)cc1)c1ccc(-c2cc(Cl)ccc2Cl)o1 | 11 | 8.63 | 7.99 |
| CCCCNc1c(CC)c(C)c(C#N)c2nc3ccccc3n12 | 29.1 | 51.4 | 21.8 |
| COc1cccc(CN2CCCN(Cc3cccc(NC(=O)c4ccc(-c5ccccc5)cc4)c3)CC2)c1 | 0.95 | 0.27 | -6.64 |
| COc1ccc(CN2CCC(CNCCc3c(Cl)cccc3Cl)CC2)cc1 | 7.06 | 8.38 | 9.64 |
| CC[C@H](C)CNC(=O)c1ccnc(-c2cccc(CN(C)C3CCN(C)CC3)c2)c1 | 1.42 | 2.4 | 2.59 |
| O=C(Nc1ccc(Cl)cc1)c1ccc(CN2CCCN(Cc3ccsc3)CC2)cc1 | 2.78 | 1.42 | 7.21 |
| O=C(NCCCCN1CCC(c2nc3ccccc3s2)CC1)c1cc2ccccc2[nH]1 | 3.02 | 0.13 | -1.01 |
| CCC(CC)CN1C(=O)C(c2ccccc2)(c2ccccc2)N=C1N | 6.55 | 5.61 | 6.88 |
| O=C(Nc1ccc(N2CCN(Cc3ccccc3Cl)CC2)cc1)c1ccc([N+](=O)[O-])o1 | 71.5 | 51.2 | 11.1 |
| O=C(/C=C/c1ccc(Cl)c(Cl)c1)NCCCCCN1CCC(C(=O)Nc2cccc(Cl)c2)CC1 | 2.86 | 1.97 | 2.09 |
